# Results taken from PubChem BioAssay.
# Unmarked numbers belong to inactive results. The rule behind the calls is not given here.
# Molecular target: Pantothenate synthetase (Mycobacterium tuberculosis (strain ATCC 25618 / H37Rv)) (UniProt P9WIL5)
# Test: Coupled enzyme confirmation of inhibitors against recombinant Mtb PanC (AID 375);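 note: 0% = full reaction with vehicle and 100% = no enzyme background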
# Details: coupled enzyme assay; at 10 µM, stronger effect = higher value
# Chain of Pantothenate synthetase (Mycobacterium tuberculosis (strain ATCC 25618 / H37Rv)) (P9WIL5 whole entry, looked up): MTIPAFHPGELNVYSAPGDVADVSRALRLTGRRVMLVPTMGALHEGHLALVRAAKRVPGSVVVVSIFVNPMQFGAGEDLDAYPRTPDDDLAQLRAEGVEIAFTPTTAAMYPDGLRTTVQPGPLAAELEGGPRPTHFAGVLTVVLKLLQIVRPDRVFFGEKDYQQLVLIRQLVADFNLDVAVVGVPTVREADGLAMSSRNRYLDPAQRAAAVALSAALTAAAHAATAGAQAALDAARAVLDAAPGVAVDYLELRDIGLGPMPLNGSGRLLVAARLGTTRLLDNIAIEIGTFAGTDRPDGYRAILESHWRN
row,Compound,inhibition [%]
1,Cc1cccc(Cn2c(SCC(=O)Nc3ccccc3)nc3c2c(=O)[nH]c(=O)n3C)c1,3
2,CCOc1cc(C2C3=C(CCCC3=O)N(C)C3=C2C(=O)CCC3)cc(Cl)c1O,0
3,C/C=C(/C(=C/C)c1ccc(O)cc1)c1ccc(O)cc1,0
4,CCOC(=O)c1c(C)n(C)c2ccc(OC)c(NC(=O)CCN3CCSCC3)c12,2
5,O=C(O)c1cccc(S(=O)(=O)N2CCOCC2)c1,2
6,O=C(CN1CCCN(S(=O)(=O)c2ccc(F)cc2)CC1)Nc1ccccc1Br,5
7,Cc1nc2ccccc2cc1O,0
8,COCCNC(=O)c1cc2c(-c3ccccc3F)nn(C)c2s1,8
9,O=C1c2ccccc2C(Nc2ccc3nc(-c4cccnc4)[nH]c3c2)N1Cc1ccco1 (stereo not given),0
10,COc1ccc(Cc2nc(-c3ccc(Br)cc3)no2)cc1,7
11,CC(C)(C)NC(=O)C(Cc1ccccc1)NS(=O)(=O)c1cccc2nsnc12 (stereo not given),0
12,NS(=O)(=O)c1cc2c(cc1Cl)NC(C1C[C@H]3C=C[C@@H]1C3)NS2(=O)=O (stereo not given in full),0
13,COC(=O)CN(c1ccc(C)c(Cl)c1)S(C)(=O)=O,0
14,CC1CCc2nc(NC(=O)CN3CCN(Cc4ccc5c(c4)OCO5)CC3)sc2C1 (stereo not given),0
15,CSc1nc2ccccc2c(=O)n1N,0
16,C[C@@H]1C[C@H]2[C@@H]3C[C@H](F)C4=CC(=O)C=C[C@]4(C)[C@@]3(F)[C@@H](O)C[C@]2(C)[C@@]1(O)C(=O)COC(=O)C(C)(C)C,0
17,O=C(CCc1nc2ccccc2[nH]1)Nc1ccc2c(c1)OCO2,0
18,COc1ccc(S(=O)(=O)N(C)CC(=O)N2CCCCC2)cc1Cl,0
19,Cn1nc(CC(=O)Nc2ccc(N3CCN(C(=O)OC(C)(C)C)CC3)cc2)c2ccccc2c1=O,0
20,O=S(=O)(c1ccc(-c2csc(-c3cccnc3)n2)cc1)N1CCCCC1,5

row,Compound,inhibition [%]
1,N#CC1=C(N)N2C(=C(C#N)C13CCCCC3)SC1CCCCC12O (stereo not given),0
2,COC(=O)c1cccc(NC(=O)NC2CCCN2S(=O)(=O)c2ccc(Cl)cc2)c1 (stereo not given),16
3,COCCCn1c(SCC(=O)Nc2cccc(C)n2)nnc1-c1ccco1,0
4,CCOC(=O)C1=C(C)NC(C)=C(C(=O)OC)C1c1cccc([N+](=O)[O-])c1 (stereo not given),7
5,CCOC(=O)c1c(C)oc2ccc(OCC(N)=O)cc12,0
6,CCOc1cccc(OCCOCCN2CCCC2)c1,8
7,Cc1cccc(NC(=O)c2cnc3sccn3c2=O)n1,4
8,CC(NC(=O)COc1ccc(Br)cc1)C(=O)O (stereo not given),0
9,COc1ccccc1N1C(=O)CC(Sc2nc(C)cc(C)n2)C1=O (stereo not given),0
10,O=C(COC(=O)CSc1nnc(-c2ccc(Cl)cc2)o1)NCc1ccc2c(c1)OCO2,12
11,CCCCC(CC)C(=O)Nc1ccccc1C#N (stereo not given),0
12,Cc1c(C(=O)NCCC2=CCCCC2)oc2ccc(S(=O)(=O)N3CCC4(CC3)OCCO4)cc12,0
13,CCOC(=O)c1sc(N2C(=O)C(O)=C(C(=O)c3ccco3)C2c2ccccc2)nc1C (stereo not given),0
14,CCOC(=O)c1ccc(N2C(=O)CC(NC3CCN(C(=O)c4ccc(F)cc4)CC3)C2=O)cc1 (stereo not given),1
15,Cc1ccc(S(=O)(=O)N2CCN(C(=O)c3cc(=O)[nH]c4ccccc34)CC2)c(C)c1,3
16,COc1ccc(/C=N/O)cc1COc1ccc(NC(C)=O)cc1,1
17,S=C(c1ccc(N2CCOCC2)cc1)N1CCCCC1,2
18,C[C@@H]1C[C@H]2[C@@H]3CCC4=CC(=O)C=C[C@]4(C)[C@@]3(F)[C@@H](O)C[C@]2(C)[C@H]1C(=O)CO,1
19,Cc1[nH]nc2c1C(C1CC=CCC1)C(C#N)=C(N)O2 (stereo not given),3
20,Cc1ccc(S(=O)(=O)Cc2ccc(C(=O)NCc3ccc4c(c3)OCO4)o2)cc1,0
